# Data from a collection of fitness landscapes (doi:10.1038/s41467-024-54723-y).
# Over roughly 18,000 sequences, “TetR repression strength (sort-seq, GFP reporter)” has its median near 0.23; the highest 2% begin near 0.68. The full list was thinned out, with the highest values kept by preference.
# Molecular target: TetR (class B, Tn10) (UniProt P04483)
# Assay: TetR repression strength (sort-seq, GFP reporter) (relative to tetO2 = 1); higher = stronger repression
# Details: E. coli
# Procedure, shortened: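 Repression strength is the top bin index plus one minus the read-weighted mean bin, relative to the unaltered operator's value. A low-copy library in E. coli SIG10-MAX randomized eight operator positions between a constitutive promoter and sfGFP, with TetR expressed constitutively; cells grew 5 h at 37 °C in LB with 50 µg/mL chloramphenicol and 10^6 were FACS-sorted into 13 bins that were each Illumina-sequenced. Three independent transformations were averaged, keeping only members with ≥30 reads in all replicates and CV ≤0.5.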
# Chain of TetR (class B, Tn10) (P04483 whole entry): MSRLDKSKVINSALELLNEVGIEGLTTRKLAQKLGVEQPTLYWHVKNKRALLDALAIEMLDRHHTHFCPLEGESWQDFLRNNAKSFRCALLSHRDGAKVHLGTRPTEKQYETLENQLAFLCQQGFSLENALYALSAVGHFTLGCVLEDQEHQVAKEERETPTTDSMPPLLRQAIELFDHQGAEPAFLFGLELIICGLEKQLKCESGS
row,Sequence,TetR repression strength
1,TCCCGTTGAGTCGATGAGA,0.335
2,TCCCCATCAGTCCTCGAGA,0.327
3,TCCCGATGAGTTAAGGAGA,0.797
4,TCCCTATAAGTGAGTGAGA,0.693
5,TCCCATCTAGTCAGGGAGA,0.305
6,TCCCATTAAGTGAACGAGA,0.253
7,TCCCCAGCAGTTTAGGAGA,0.207
8,TCCCGTCAAGTTCATGAGA,0.15
9,TCCCTATCAGTGAGCGAGA,0.73
10,TCCCAATCAGTGGCAGAGA,0.433
11,TCCCTGTCAGTGACAGAGA,0.636
12,TCCCTGTAAGTTATAGAGA,0.375
13,TCCCGGGGAGTCCTCGAGA,0.242
14,TCCCACATAGTAAGTGAGA,0.207
15,TCCCTGGTAGTCGAAGAGA,0.187
16,TCCCTTTCAGTTATAGAGA,0.649
17,TCCCATACAGTTGGAGAGA,0.37
18,TCCCGGATAGTATGAGAGA,0.24
19,TCCCGGTAAGTAGGCGAGA,1.05
20,TCCCAGCCAGTTTTGGAGA,0.298
21,TCCCTTTTAGTGATAGAGA,0.512
22,TCCCCACCAGTGAGGGAGA,0.933

row,Sequence,TetR repression strength
1,TCCCGCCGAGTTAAGGAGA,0.19
2,TCCCACGGAGTCGGCGAGA,0.148
3,TCCCAATAAGTGAAAGAGA,0.688
4,TCCCTGTTAGTTGTCGAGA,0.341
5,TCCCTGTGAGTCGCGGAGA,0.327
6,TCCCGTCTAGTTTGTGAGA,0.784
7,TCCCGATAAGTGAGTGAGA,0.375
8,TCCCCCGGAGTGGTTGAGA,0.192
9,TCCCACTAAGTGATAGAGA,0.427
10,TCCCAGGGAGTTTTAGAGA,0.305
11,TCCCCTCCAGTGGGGGAGA,0.225
12,TCCCCGGGAGTATCAGAGA,0.332
13,TCCCTACTAGTTACAGAGA,0.0592
14,TCCCTCTCAGTAATAGAGA,0.686
15,TCCCAGCAAGTCATGGAGA,0.401
16,TCCCGCCGAGTAGGCGAGA,0.34
17,TCCCGCGCAGTGACCGAGA,0.219
18,TCCCGGACAGTATATGAGA,0.304
19,TCCCTGTAAGTTGATGAGA,0.236
20,TCCCTAACAGTGAGTGAGA,0.514
21,TCCCAATCAGTGAAGGAGA,0.671
22,TCCCAGTTAGTTGAGGAGA,0.231

row,Sequence,TetR repression strength
1,TCCCGTGCAGTCGTGGAGA,1
2,TCCCCTTGAGTTACCGAGA,0.307
3,TCCCAATAAGTACGCGAGA,0.348
4,TCCCCTAGAGTTGAGGAGA,0.239
5,TCCCTAGAAGTACTAGAGA,0.152
6,TCCCTTAAAGTATTCGAGA,0.311
7,TCCCTTAGAGTGGTCGAGA,0.215
8,TCCCCACGAGTGGATGAGA,0.382
9,TCCCCTAGAGTCTGAGAGA,0.122
10,TCCCGCAAAGTGAATGAGA,0.207
11,TCCCGTGAAGTGAGCGAGA,0.888
12,TCCCGGGTAGTCCGGGAGA,0.112
13,TCCCTTGAAGTTACCGAGA,0.844
14,TCCCCAGAAGTGCGTGAGA,0.0661
15,TCCCATCGAGTACTGGAGA,1.02
16,TCCCTATAAGTCCTCGAGA,0.529
17,TCCCATTTAGTCGCGGAGA,0.755
18,TCCCTCCCAGTGTCGGAGA,0.295
19,TCCCCTATAGTGGTGGAGA,0.201
20,TCCCTTACAGTGCGTGAGA,0.183
21,TCCCAGGCAGTTGAGGAGA,0.216
22,TCCCTTCGAGTGATTGAGA,0.73

row,Sequence,TetR repression strength
1,TCCCTTTCAGTGAGAGAGA,0.566
2,TCCCTGCGAGTGGGGGAGA,0.264
3,TCCCACCCAGTGGTAGAGA,0.357
4,TCCCACCAAGTGAGGGAGA,0.324
5,TCCCTCGAAGTGGGGGAGA,0.0994
6,TCCCATCTAGTGTGGGAGA,1.06
7,TCCCTTTGAGTAAGGGAGA,0.152
8,TCCCTATCAGTCATTGAGA,0.708
9,TCCCCAAGAGTTTGGGAGA,0.217
10,TCCCAGAGAGTAGACGAGA,0.217
11,TCCCGTCGAGTCGTTGAGA,0.134
12,TCCCCCGGAGTAGAGGAGA,0.187
13,TCCCCCACAGTGGATGAGA,0.294
14,TCCCGTAGAGTCGATGAGA,0.715
15,TCCCGGTCAGTGGTGGAGA,0.24
16,TCCCTTGAAGTCAGTGAGA,0.236
17,TCCCTATCAGTGGGTGAGA,0.554
18,TCCCGACAAGTGCAGGAGA,0.684
19,TCCCGTAGAGTATACGAGA,0.126
20,TCCCTCTCAGTTATAGAGA,0.716
21,TCCCTGTCAGTTGGAGAGA,0.36
22,TCCCTGCAAGTTTCGGAGA,0.0543

row,Sequence,TetR repression strength
1,TCCCGGTCAGTGCAGGAGA,0.531
2,TCCCTTGAAGTGGGTGAGA,0.165
3,TCCCGCTCAGTACGCGAGA,0.104
4,TCCCTATTAGTGAGAGAGA,0.631
5,TCCCTACTAGTACGGGAGA,0.394
6,TCCCTATCAGTACGTGAGA,0.349
7,TCCCGGAAAGTGACCGAGA,0.203
8,TCCCTATCAGTGATAGAGA,1
9,TCCCGTCCAGTGCTGGAGA,0.212
10,TCCCACTTAGTAAGTGAGA,0.141
11,TCCCCCCGAGTAAGTGAGA,0.278
12,TCCCAACCAGTCATGGAGA,0.159
13,TCCCCGTGAGTGCATGAGA,0.122
14,TCCCTATCAGTTGTGGAGA,0.726
15,TCCCCTGGAGTCGTGGAGA,0.258
16,TCCCTTCAAGTGCTCGAGA,0.24
17,TCCCGCAGAGTGTCTGAGA,0.216
18,TCCCGAGCAGTGATGGAGA,0.371
19,TCCCAGCGAGTGAGCGAGA,0.153
20,TCCCAGGCAGTCGGCGAGA,0.25
